Inconclusive results are not listed. Activity calls are given as the source filed them. The call rests on the fitted dose curve; in most records, active means well fitted cell-killing curve with a large enough effect in the repeat runs; inconclusive means weak or mixed curves, or effect the other way; inactive means no such curve, though single readings can be large or run the other way.
On the % scale 0 is the no-effect control and ±100 the full control effect.

The test is described as follows: qHTS assay to identify small molecule antagonists of the peroxisome proliferator-activated receptor gamma (PPARg) signaling pathway - cell viability counter screen (AID 743194). Further: nearly all actives have a fitted effect of over 55% in size. Particulars: PPARg-bla HEK293H viability, CellTiter-Glo luminescence, 17 h, co-treated with 50 nM rosiglitazone; series mostly up to 62.6 µM; activity change, negative = cytotoxicity: at the top concentration. From the text:
U.S. Tox21 Program National Center for Advancing Translational Sciences [NCATS] NIH Chemical Genomics Center [NCGC] U.S. Environmental Protection Agency [EPA] National Institutes of Environmental Health Sciences [NIEHS] National Toxicology Program [NTP] U.S. Food and Drug Administration [FDA] Tox21 Assay Overview: The peroxisome proliferator-activated receptors (PPARs) are lipid-activated transcription factors of the nuclear receptor superfamily with three distinct subtypes namely PPAR alpha, PPAR delta (also called PPAR beta) and PPAR gamma (PPARg). All these subtypes heterodimerize with Retinoid X receptor (RXR) and these heterodimers regulate transcription of various genes. PPAR-gamma receptor (glitazone receptor) is involved in the regulation of glucose and lipid metabolism. To identify the compounds that activate PPAR-gamma signaling, GeneBLAzer PPAR gamma UAS-bla HEK293H cell line (Invitrogen, Carlsbad, CA, USA) containing a beta-lactamase reporter gene under the control of an Upstream Activator Sequence (UAS) was used to screen the Tox21 compound library. The cytotoxicity of the Tox21 compound library against the PPARg-bla cell line was tested in parallel by measuring the cell viability using CellTiter-Glo assay in the same wells.
Tox21 Assay Protocol Summary: PPARg-bla cells were dispensed at 3000 cells/5uL/well in 1536-well black wall/clear bottom plates using a Multidrop Combi (Thermo Fisher Scientific, Waltham, MA) dispenser. After the assay plates were incubated at 37 C and 5% CO2 for 5 h, 23 nL of compounds dissolved in DMSO, positive controls or DMSO only was transferred to the assay plate by a Pintool station (Kalypsys, San Diego, CA), followed by addition of 1ul Rosiglitazone (50 nM, final concentration in the wells). The assay plates were incubated at 37 C for 17 h, and then 1 uL of LiveBLAzerTM B/G FRET substrate was added using a Bioraptr Flying Reagent Dispenser (FRD) workstation (Beckman Coulter, Indianapolis, IN, USA). The assay plates were incubated at room temperature for 1 h and fluorescence intensity was measured by an Envision plate reader (PerkinElmer, Shelton, CT). For cell viability readout that measures cytotoxicity, 4 ul/well of CellTiter-Glo reagent was added into the assay plates using a Flying Reagent Dispenser. After 30 min incubation at room temperature, the luminescence intensity in the plates was measured using a ViewLux plate reader (PerkinElmer).
In general terms: qHTS replaces the single test concentration by a dilution series.
For `CC1CCC2CC1C2(C)C` (stereo not given), the outcome was inactive.

Take `CCCCCCCCCCCCS`: the result was inactive.

Consider `CC1=C(C)S(=O)(=O)CCS1(=O)=O`, for which the result was inactive.

As to `CC(C)c1ccc(S(=O)(=O)O)cc1`, the outcome was inactive.

Consider `CCc1cccc(C)c1N`, for which the result was inactive.

Turning to `c1c[nH]cn1`, the outcome was inactive.

As for `Cc1cc(C)c(C)cc1C`, the outcome was inactive.

Take `C#CCN(C)Cc1ccccc1`: the result was inactive.

`C[Si](O[Si](C)(C)C)O[Si](C)(C)C`: the “activity change, negative = cytotoxicity” value is 5.5% [at 81.1 µM] (inactive).

Consider `COCCCOc1ccnc(CS(=O)c2nc3ccccc3[nH]2)c1C` (stereo not given), for which the outcome was inactive.

Consider `Cc1cccnc1`, for which the result was inactive.

For `O=C(O)CCCCCCCCCCC(=O)O`, the outcome was inactive.

With `c1ccc2c(c1)ccc1ccccc12`, the outcome was inactive.

With `c1ccc2scnc2c1`, the result was inactive.

Turning to `CCc1ccc(CCOc2ccc(CC3SC(=O)NC3=O)cc2)nc1` (stereo not given), the outcome was inactive.

`OC[C@H]1O[C@@](CO)(O[C@H]2O[C@H](CO)[C@@H](O)[C@H](O)[C@H]2O)[C@@H](O)[C@@H]1O`: the “activity change, negative = cytotoxicity” value is -6.11% (inactive).

On to `O=C=NCCCCCCN=C=O`, for which the result was inactive.

Turning to `C=CCNC(N)=S`, the result was inactive.

`CCN(CC)CCCC(C)Nc1ccnc2cc(Cl)ccc12` (stereo not given): the result was inactive.

In the case of `O=C(O)CC(C(=O)O)C(CC(=O)O)C(=O)O` (stereo not given), the result was inactive.

On to `C/C=C1/CC2C=CC1C2` (stereo not given), for which the “activity change, negative = cytotoxicity” value was 5.05% (inactive).

For the compound `O=C(O)CCCC[C@@H]1SC[C@@H]2NC(=O)N[C@@H]21`, the outcome was inactive.

As to `NNc1nncc2ccccc12`, the outcome was inactive.

Take `CC(C)(N)CO`: the outcome was inactive.

For the compound `O=S1(=O)CC=CC1`, the outcome was inactive.

Consider `O=C1CCC(N2C(=O)c3ccccc3C2=O)C(=O)N1` (stereo not given), for which the result was inactive.

`CC(=O)OCC(=O)[C@@]12N=C(C)O[C@@H]1C[C@H]1[C@@H]3CCC4=CC(=O)C=C[C@]4(C)[C@H]3[C@@H](O)C[C@@]12C`: the result was inactive.

On to `CCCCC(CC)COC(=O)C(C#N)=C(c1ccccc1)c1ccccc1` (stereo not given), for which the result was inactive.

As to `C=C(C)C(=O)O[C@H]1C[C@@H]2CC[C@@]1(C)C2(C)C`, the outcome was inactive.

`Cc1occc(=O)c1O`: the result was inactive.

As to `O=C(OCCOCCOC(=O)c1ccccc1)c1ccccc1`, the outcome was inactive.

For `CCN(CC)c1ccc(C(=O)c2ccccc2C(=O)O)c(O)c1`, the “activity change, negative = cytotoxicity” value was 6.87% (inactive).

Turning to `CC(C)CC(=O)CC(C)C`, the result was inactive.

As to `O=C(O)c1cc(=O)c2c(OCC(O)COc3cccc4oc(C(=O)O)cc(=O)c34)cccc2o1`, the result was inactive.

Turning to `CC1=CC(=O)NS(=O)(=O)O1`, the outcome was inactive.

Turning to `O=P(OC(CCl)CCl)(OC(CCl)CCl)OC(CCl)CCl`, the outcome was inactive.

Regarding `O=c1[nH]c(=O)n([C@H]2C[C@H](O)[C@@H](CO)O2)cc1Br`, the result was inactive.

For `O=c1[nH]nnc2ccccc12`, the “activity change, negative = cytotoxicity” value was 21% [at 81.1 µM] (inactive).

As for `COc1ccc(NC(C)=O)cc1N`, the outcome was inactive.

`C#C[C@]1(O)CC[C@H]2[C@@H]3CCC4=CC(=O)CC[C@@H]4[C@H]3CC[C@@]21C`: the result was inactive.
